From PubChem BioAssay (EPA / NIEHS)
The source made the active and inactive calls. How the source made its calls: active means hit-call score of the fitted dose curve at least 0.9, where 1 is the maximum; inactive means score below 0.9.

Columns and labels:
[1] = target: Bile acid receptor (Homo sapiens) (UniProt Q96RI1); experiment: ATG_IR1_CIS: Attagene CIS-FACTORIAL HepG2 Assay for human Nuclear Receptor Subfamily 1 Group H Member 4 (NR1H4), IR1 submotif (AID 2282946); conditions: IR1 reporter transcription, actives raise or lower the signal
Outline: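 Cells (human HepG2) carry transiently transfected cis-promoter reporter transcription units. Compounds are incubated 24 h, total RNA is reverse-transcribed and amplified, and labelled fragments are resolved by capillary electrophoresis. Curves use DMSO as baseline.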

[2] = ATG_GRE_CIS: Attagene CIS-FACTORIAL HepG2 Assay for human Glucocorticoid Response Elements (GRE) (AID 2282947); conditions: HepG2 GRE cis-reporter, Attagene multiplex mRNA; actives raise or lower the signal
Outline: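 Assay uses human hepatoma HepG2 cells transfected with cis-promoter reporter units, exposed 24 h. mRNA from reporters detected by RT-PCR plus capillary electrophoresis; DMSO serves as negative control and baseline.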

[3] = ATG_M_32_CIS: Attagene CIS-FACTORIAL HepG2 Assay for M32 Transcription Factor (Internal Marker) (AID 2282949); conditions: HepG2 Attagene cis-factorial M32 reporter, mRNA; actives raise or lower the signal;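 further: background control marker of the multiplexed CIS panel rather than a real target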
Outline: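 Internal background marker read-out: RT-PCR/capillary electrophoresis fluorescence of reporter transcripts from transiently transfected HepG2 cells after 24 h chemical exposure. Activity fitted bidirectionally relative to DMSO negative control.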

[4] = ATG_M_06_CIS: Attagene CIS-FACTORIAL HepG2 Assay for M06 Transcription Factor (Internal Marker) (AID 2282950); conditions: HepG2 Attagene CIS-FACTORIAL M06 internal marker reporter; actives raise or lower the signal
Outline: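 HepG2 liver cells, 24 h exposure. Reporter transcripts from transfected cis-element constructs quantified by RT-PCR/capillary electrophoresis fluorescence. Bidirectional curve fit against DMSO.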

[5] = target: Hypoxia-inducible factor 1-alpha (Homo sapiens) (UniProt Q16665); experiment: ATG_HIF1a_CIS: Attagene CIS-FACTORIAL HepG2 Assay for human Hypoxia Inducible Factor 1 (HIF1A) (AID 2282951); conditions: HepG2 Attagene cis-factorial HIF1a reporter transcription; actives raise or lower the signal
Outline: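 In this multiplexed cell assay, HepG2 cells bearing transfected cis reporters are dosed for 24 h and reporter mRNA is read by RT-PCR plus capillary electrophoresis; signal increases and decreases are both scored against DMSO.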

[6] = target: Hepatocyte nuclear factor 6 (Homo sapiens) (UniProt Q9UBC0); experiment: ATG_HNF6_CIS: Attagene CIS-FACTORIAL HepG2 Assay for human Hepatocyte Nuclear Factor 6 (HNF6) (AID 2282952); conditions: HepG2 Attagene cis-factorial HNF6 reporter transcription; actives raise or lower the signal
Outline: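 Multiplexed mRNA reporter assay in transfected HepG2; 24 h dosing; RT-PCR plus capillary electrophoresis fluorescence; DMSO-referenced bidirectional curve fitting.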

[7] = target: Heat shock factor protein 1 (Homo sapiens) (UniProt Q00613); experiment: ATG_HSE_CIS: Attagene CIS-FACTORIAL HepG2 Assay for human Heat Shock Transcription Factor 1 (HSE) (AID 2282953); conditions: HepG2 HSE cis-reporter, Attagene RNA transcription; actives raise or lower the signal
Outline: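 Endogenous transcription factor activity captured via cis-promoter reporter units transfected into HepG2; treatment lasted 24 h. Fluorescence intensity of reporter fragments analysed with bidirectional curve fitting, DMSO baseline.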

[8] = ATG_MRE_CIS: Attagene CIS-FACTORIAL HepG2 Assay for human Metal Responsive Element (MRE) (AID 2282954); conditions: HepG2 MRE cis-reporter transcription, Attagene multiplex; actives raise or lower the signal
Outline: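 After a 24 h chemical exposure, transiently transfected HepG2 cells yield RNA whose reporter sequences are amplified, FAM-labelled and sized by capillary electrophoresis. Curves are fitted bidirectionally relative to DMSO.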

[9] = ATG_PBREM_CIS: Attagene CIS-FACTORIAL HepG2 Assay for human Phenobarbital-responsive Enhancer Module (PBREM) (AID 2282955); conditions: HepG2 PBREM cis-reporter, Attagene multiplexed transcription; actives raise or lower the signal
Outline: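 After a 24 h incubation with test chemical, transfected HepG2 cells yield total RNA; reporter-specific RT-PCR products are fluorescently labelled, HpaI-digested and resolved by capillary electrophoresis against ROX size standards.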

[10] = target: Paired box protein Pax-6 (Homo sapiens) (UniProt P26367); experiment: ATG_Pax6_CIS: Attagene CIS-FACTORIAL HepG2 Assay for human Paired Box 6 (PAX6) (AID 2282956); conditions: HepG2 CIS-FACTORIAL PAX6 reporter transcription, RNA readout; actives raise or lower the signal
Outline: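 HepG2 cells transiently transfected with cis-promoter-driven multiplexed reporter units sensing endogenous transcription factor activity; 24 h chemical exposure. Reporter mRNA quantified by RT-PCR, 6-FAM labelling, HpaI digestion and capillary electrophoresis; bidirectional fit versus DMSO baseline.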

[11] = ATG_PXRE_CIS: Attagene CIS-FACTORIAL HepG2 Assay for human Pregnane X Receptor Element (PXRE) (AID 2282957); conditions: HepG2 Attagene CIS-FACTORIAL PXRE reporter, mRNA; actives raise or lower the signal
Outline: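 Cells: HepG2, transiently transfected reporter units under cis promoter control. Exposure: 24 h. Detection: reporter mRNA via RT-PCR/CE fluorescence; bidirectional fitting, DMSO-referenced.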

[12] = ATG_PPRE_CIS: Attagene CIS-FACTORIAL HepG2 Assay for human Peroxisome Proliferator-activated Response Element (PPRE) (AID 2282958); conditions: HepG2 PPRE cis-element reporter, Attagene transcription factor profiling; actives raise or lower the signal
Outline: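 Multiplexed reporter transcription units under cis-regulatory promoters were transfected into HepG2 cells to capture endogenous factor activity. A 24 h incubation preceded RNA isolation and fluorescent RT-PCR fragment analysis.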

[13] = ATG_RORE_CIS: Attagene CIS-FACTORIAL HepG2 Assay for human RAR-related Orphan Receptor Element (RORE) (AID 2282959); conditions: HepG2 Attagene cis-factorial RORE reporter, mRNA; actives raise or lower the signal
Outline: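 Fluorescence intensity of reporter-specific cDNA fragments, separated by capillary electrophoresis, gives the signal. Source: HepG2 liver cells transiently transfected with cis-element reporters and exposed 24 h; DMSO-normalized bidirectional fit.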

[14] = ATG_Sox_CIS: Attagene CIS-FACTORIAL HepG2 Assay for human SRY-box transcription factor (SOX) (AID 2282960); conditions: HepG2 Attagene cis-factorial SOX reporter, mRNA; actives raise or lower the signal
Outline: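 After 24 h of chemical treatment, transfected HepG2 reporter cells are lysed for total RNA. Transcript levels come from RT-PCR with labelled primer extension and capillary electrophoresis, analysed bidirectionally versus DMSO.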

[15] = target: Transcription factor Sp1 (Homo sapiens) (UniProt P08047); experiment: ATG_Sp1_CIS: Attagene CIS-FACTORIAL HepG2 Assay for human Specificity Protein 1 (Sp1) (AID 2282961); conditions: HepG2 Sp1 cis-reporter transcription, actives raise or lower the signal
Outline: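 Sp1-driven reporter mRNA, read as capillary electrophoresis fluorescence after RT-PCR, in transiently transfected HepG2 cells dosed for 24 h; signal change in either direction relative to DMSO.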

[16] = ATG_SREBP_CIS: Attagene CIS-FACTORIAL HepG2 Assay for human Sterol Regulatory Element Binding (SREBP) (AID 2282962); conditions: HepG2 Attagene cis-factorial SREBP reporter, mRNA; actives raise or lower the signal
Outline: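 HepG2 cells transiently transfected with multiplexed cis-promoter reporter units sensing endogenous transcription factors; reporter mRNA measured 24 h after dosing by RT-PCR, 6-FAM labeling, HpaI digestion and capillary electrophoresis. Bidirectional fit versus DMSO.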

[17] = target: Signal transducer and activator of transcription 3 (Homo sapiens) (UniProt P40763); experiment: ATG_STAT3_CIS: Attagene CIS-FACTORIAL HepG2 Assay for human Signal Transducer and Activator of Transcription 3 (STAT3) (AID 2282963); conditions: HepG2, Attagene cis-factorial STAT3 reporter transcription; actives raise or lower the signal
Outline: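 After a 24 h compound incubation, total RNA from MRTU-transfected HepG2 cells was converted to cDNA and reporter sequences PCR-amplified, labelled and profiled by capillary electrophoresis. Gain and loss of signal were referenced to DMSO.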

[18] = ATG_TCF_b_cat_CIS: Attagene CIS-FACTORIAL HepG2 Assay for human T-Cell-Factor with beta-catenin (TCF/b-cat) (AID 2282965); conditions: HepG2 TCF/beta-catenin cis-reporter transcription, actives raise or lower the signal
Outline: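 Endogenous transcription factor activity is captured through cis-promoter reporter constructs transiently introduced into human HepG2 liver cells. Induced reporter mRNA is measured after 24 h and fitted bidirectionally relative to DMSO.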

[19] = ATG_ISRE_CIS: Attagene CIS-FACTORIAL HepG2 Assay for human Interferon Regulatory Factor 1 (IRF1) binding to an Interferon-Stimulated Response Element (ISRE) (AID 2282948); conditions: HepG2 ISRE cis-reporter (Attagene), mRNA transcription readout; actives raise or lower the signal
Outline: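 Transiently transfected HepG2 cells carrying cis-element reporter units, dosed 24 hours. Reporter mRNA quantified by RT-PCR, fluorescent primer extension, HpaI digestion and capillary electrophoresis. Bidirectional fitting relative to DMSO.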

[20] = ATG_TA_CIS: Attagene CIS-FACTORIAL HepG2 Assay for human TA Basal Promoter (AID 2282964); conditions: HepG2 Attagene CIS-factorial TA basal promoter reporter; actives raise or lower the signal
Outline: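 Fluorescence from labelled RT-PCR reporter fragments, separated by capillary electrophoresis, gives the signal. Cells: HepG2 transiently carrying multiple reporter units, 24 h chemical dosing. Gain or loss relative to DMSO.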

Measured: AC50

Bile acid receptor (Homo sapiens), sequence (Q96RI1 whole entry, looked up, the tested form may be a part): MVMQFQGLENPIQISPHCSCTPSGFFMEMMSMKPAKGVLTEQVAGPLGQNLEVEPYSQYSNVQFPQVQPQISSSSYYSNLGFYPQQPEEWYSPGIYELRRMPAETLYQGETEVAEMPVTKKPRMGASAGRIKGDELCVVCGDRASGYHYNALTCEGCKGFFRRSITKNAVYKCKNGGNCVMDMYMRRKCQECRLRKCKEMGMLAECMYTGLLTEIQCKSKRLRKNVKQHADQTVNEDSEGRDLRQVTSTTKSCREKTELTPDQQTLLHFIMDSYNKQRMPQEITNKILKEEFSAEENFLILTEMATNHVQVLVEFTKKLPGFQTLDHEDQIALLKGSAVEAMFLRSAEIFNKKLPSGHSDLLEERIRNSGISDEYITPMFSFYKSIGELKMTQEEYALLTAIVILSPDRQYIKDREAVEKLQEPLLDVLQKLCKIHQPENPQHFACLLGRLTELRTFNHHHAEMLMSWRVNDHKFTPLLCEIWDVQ
Hepatocyte nuclear factor 6 (Homo sapiens), sequence (Q9UBC0 whole entry, looked up): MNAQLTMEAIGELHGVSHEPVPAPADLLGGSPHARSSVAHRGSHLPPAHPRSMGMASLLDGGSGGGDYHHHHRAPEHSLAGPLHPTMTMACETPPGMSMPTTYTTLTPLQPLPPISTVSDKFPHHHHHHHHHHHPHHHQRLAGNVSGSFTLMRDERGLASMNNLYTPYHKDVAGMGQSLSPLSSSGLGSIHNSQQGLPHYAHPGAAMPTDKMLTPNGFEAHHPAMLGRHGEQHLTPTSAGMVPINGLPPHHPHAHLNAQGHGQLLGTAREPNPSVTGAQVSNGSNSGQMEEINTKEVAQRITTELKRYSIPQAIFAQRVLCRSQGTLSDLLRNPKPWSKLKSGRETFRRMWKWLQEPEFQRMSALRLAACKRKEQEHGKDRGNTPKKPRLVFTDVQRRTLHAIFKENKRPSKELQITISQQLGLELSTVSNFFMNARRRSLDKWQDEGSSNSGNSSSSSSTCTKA
Paired box protein Pax-6 (Homo sapiens), sequence (P26367 whole entry, looked up): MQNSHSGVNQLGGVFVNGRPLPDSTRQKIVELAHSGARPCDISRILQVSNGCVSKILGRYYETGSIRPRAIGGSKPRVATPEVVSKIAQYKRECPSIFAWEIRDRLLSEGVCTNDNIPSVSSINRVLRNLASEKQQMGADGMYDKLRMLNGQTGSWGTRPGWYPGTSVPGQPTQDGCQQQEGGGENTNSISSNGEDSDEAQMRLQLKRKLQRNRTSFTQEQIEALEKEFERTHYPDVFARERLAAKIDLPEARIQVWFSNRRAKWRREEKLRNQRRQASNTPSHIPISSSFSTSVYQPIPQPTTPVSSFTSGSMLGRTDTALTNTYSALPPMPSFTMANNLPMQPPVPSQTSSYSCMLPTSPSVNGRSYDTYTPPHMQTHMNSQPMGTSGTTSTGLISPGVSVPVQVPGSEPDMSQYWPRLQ
Hypoxia-inducible factor 1-alpha (Homo sapiens), sequence (Q16665 whole entry, looked up): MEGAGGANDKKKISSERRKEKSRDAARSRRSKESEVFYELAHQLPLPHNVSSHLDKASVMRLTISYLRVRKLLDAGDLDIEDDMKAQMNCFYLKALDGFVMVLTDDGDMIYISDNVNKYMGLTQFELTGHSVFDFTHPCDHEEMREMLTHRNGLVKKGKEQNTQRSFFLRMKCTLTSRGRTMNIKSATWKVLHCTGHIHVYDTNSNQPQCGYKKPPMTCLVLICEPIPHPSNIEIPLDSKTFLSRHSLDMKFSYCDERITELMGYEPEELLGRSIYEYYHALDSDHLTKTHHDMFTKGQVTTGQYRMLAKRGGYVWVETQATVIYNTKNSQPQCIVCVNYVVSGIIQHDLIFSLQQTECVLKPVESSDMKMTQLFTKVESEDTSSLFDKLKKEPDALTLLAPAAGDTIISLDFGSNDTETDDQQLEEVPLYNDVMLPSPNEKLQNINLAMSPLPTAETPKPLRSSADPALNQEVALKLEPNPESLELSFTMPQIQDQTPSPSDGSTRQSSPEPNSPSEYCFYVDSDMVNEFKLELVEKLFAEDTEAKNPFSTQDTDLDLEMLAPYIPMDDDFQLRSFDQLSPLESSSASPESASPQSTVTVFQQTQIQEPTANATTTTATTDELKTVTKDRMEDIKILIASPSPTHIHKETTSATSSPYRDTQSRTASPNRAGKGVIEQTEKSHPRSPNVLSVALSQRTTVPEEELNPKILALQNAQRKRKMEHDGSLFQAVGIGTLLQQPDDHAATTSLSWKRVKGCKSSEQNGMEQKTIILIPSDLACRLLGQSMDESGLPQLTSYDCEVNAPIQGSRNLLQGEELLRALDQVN
Heat shock factor protein 1 (Homo sapiens), sequence (Q00613 whole entry, looked up, the tested form may be a part): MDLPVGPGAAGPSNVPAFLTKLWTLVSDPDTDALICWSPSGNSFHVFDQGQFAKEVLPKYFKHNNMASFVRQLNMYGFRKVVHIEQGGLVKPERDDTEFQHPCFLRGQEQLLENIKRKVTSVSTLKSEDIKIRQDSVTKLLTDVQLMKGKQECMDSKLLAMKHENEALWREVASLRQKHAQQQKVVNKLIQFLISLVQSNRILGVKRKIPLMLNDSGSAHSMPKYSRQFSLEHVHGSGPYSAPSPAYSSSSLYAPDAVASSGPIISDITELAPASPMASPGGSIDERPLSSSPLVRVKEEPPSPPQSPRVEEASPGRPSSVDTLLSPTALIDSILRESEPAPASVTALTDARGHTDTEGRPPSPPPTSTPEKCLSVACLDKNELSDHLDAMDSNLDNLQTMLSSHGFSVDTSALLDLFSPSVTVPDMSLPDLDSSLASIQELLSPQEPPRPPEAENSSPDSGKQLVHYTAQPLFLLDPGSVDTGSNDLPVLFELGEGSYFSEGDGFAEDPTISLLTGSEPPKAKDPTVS
Transcription factor Sp1 (Homo sapiens), sequence (P08047 whole entry, looked up): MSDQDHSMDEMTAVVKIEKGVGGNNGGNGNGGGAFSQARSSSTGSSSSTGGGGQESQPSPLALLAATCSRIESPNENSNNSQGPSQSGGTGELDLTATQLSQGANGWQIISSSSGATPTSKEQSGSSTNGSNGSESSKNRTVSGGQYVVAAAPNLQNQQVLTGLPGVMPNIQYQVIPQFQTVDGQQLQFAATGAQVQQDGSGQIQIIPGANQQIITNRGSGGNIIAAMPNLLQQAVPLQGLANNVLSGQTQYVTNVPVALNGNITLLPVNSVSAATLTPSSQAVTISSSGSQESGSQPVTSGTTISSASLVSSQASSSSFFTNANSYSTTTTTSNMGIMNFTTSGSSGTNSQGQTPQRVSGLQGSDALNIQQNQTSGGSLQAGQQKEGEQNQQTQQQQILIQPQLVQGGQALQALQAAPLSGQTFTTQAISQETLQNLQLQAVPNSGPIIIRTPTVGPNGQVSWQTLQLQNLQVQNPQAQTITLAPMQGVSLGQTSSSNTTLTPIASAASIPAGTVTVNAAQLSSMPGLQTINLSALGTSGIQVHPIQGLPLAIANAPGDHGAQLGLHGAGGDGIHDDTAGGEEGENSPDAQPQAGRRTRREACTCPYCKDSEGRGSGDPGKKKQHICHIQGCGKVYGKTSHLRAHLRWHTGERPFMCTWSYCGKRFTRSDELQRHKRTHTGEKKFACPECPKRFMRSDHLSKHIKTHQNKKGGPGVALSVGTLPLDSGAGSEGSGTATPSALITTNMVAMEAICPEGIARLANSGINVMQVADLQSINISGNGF
Signal transducer and activator of transcription 3 (Homo sapiens), sequence (P40763 whole entry, looked up): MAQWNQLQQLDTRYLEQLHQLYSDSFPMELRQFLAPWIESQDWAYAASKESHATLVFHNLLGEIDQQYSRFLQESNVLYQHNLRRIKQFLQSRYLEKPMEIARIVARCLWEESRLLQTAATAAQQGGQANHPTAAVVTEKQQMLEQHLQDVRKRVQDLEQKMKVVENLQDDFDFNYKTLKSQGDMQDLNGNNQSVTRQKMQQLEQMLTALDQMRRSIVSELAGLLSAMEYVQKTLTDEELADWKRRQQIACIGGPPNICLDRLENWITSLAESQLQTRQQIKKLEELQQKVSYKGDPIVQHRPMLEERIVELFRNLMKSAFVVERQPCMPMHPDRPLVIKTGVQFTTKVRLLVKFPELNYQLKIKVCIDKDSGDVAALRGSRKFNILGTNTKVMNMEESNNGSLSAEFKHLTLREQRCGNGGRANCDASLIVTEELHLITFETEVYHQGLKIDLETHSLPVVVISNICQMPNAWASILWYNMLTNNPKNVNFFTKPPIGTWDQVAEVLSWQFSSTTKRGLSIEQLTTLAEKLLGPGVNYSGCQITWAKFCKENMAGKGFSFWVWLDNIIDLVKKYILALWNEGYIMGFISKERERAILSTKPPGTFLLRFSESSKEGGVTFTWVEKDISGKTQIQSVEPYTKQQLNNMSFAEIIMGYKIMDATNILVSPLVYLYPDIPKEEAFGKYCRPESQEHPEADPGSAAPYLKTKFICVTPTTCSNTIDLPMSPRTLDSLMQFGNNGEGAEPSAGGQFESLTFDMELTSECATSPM

COc1cccc(OC)c1
not listed: [19] | [20]
inactive: all other assays above

CCCC/C=C\CCCCCCCCCC=O
not listed: [2] | [17] | [20]
inactive: all other assays above

CCN(CC)c1ccc2c(-c3ccccc3C(=O)O)c3ccc(=[N+](CC)CC)cc-3oc2c1
active: [1] 70.4 µM | [19] 59.9 µM | [5] 154 µM | [7] 178 µM | [8] 156 µM | [10] 149 µM | [11] 0.882 µM | [16] 26.9 µM
not listed: [2] | [18]
inactive: all other assays above

O=c1[nH]nnc2ccccc12
not listed: [2]
inactive: all other assays above

C=C(C)C(=O)OCc1ccccc1
not listed: [2] | [6] | [7]
inactive: all other assays above

CC(=O)C(C)=O
active: [1] 28.8 µM | [11] 26.5 µM
not listed: [3] | [5] | [19]
inactive: all other assays above

OCC(CO)(CO)COCC(CO)(CO)CO
not listed: [2] | [7] | [12] | [13]
inactive: all other assays above

CCCCCCOC(=O)CC
not listed: [3] | [5] | [19]
inactive: all other assays above

O=P(c1ccccc1)(c1ccccc1)c1ccccc1
active: [11] 5.59 µM
not listed: [2] | [6] | [7]
inactive: all other assays above

O=C(O)c1cccc([N+](=O)[O-])c1
not listed: [1] | [9]
inactive: all other assays above

Clc1ccc2c(c1)C(N1CCNCC1)=Nc1ccccc1O2
active: [3] 52.4 µM | [7] 52.1 µM | [8] 34.2 µM | [10] 41.1 µM
not listed: [1] | [9] | [18]
inactive: all other assays above

Nc1ccc(S(N)(=O)=O)cc1
not listed: [1] | [11] | [12] | [13]
inactive: all other assays above

ClCCCl
not listed: [1] | [16]
inactive: all other assays above

C=C(C)C(=O)O
not listed: [1] | [9] | [16] | [18]
inactive: all other assays above

O=C1OC2(c3cc(Br)c(O)c(Br)c3Oc3c2cc(Br)c(O)c3Br)c2c(Cl)c(Cl)c(Cl)c(Cl)c21
active: [8] 19.1 µM | [10] 62.2 µM | [11] 5.13 µM | [13] 50.2 µM | [16] 17 µM | [18] 87.5 µM
not listed: [1]
inactive: all other assays above
